Values joined by “and” are separate entries in the source; they are usually repeats but may differ in a detail not shown here. Identical values can stand only once. The panel holds about 83,000 compounds, 20% with a hit somewhere; the sample as a whole holds those more often.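 A percent growth of 40 corresponds to 60% growth inhibition; 0 means no net growth; -100 means all cells died. Active threshold: below 10.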 Unmarked numbers belong to inactive results. Active and inactive are the calls of the source.
test system: MDA-MB-468 breast; assay: NCI-60 one-dose screen, 48 h (100 = growth as untreated, 0 = no growth, -100 = all killed); conditions: 10 µM unless noted

SMILES	growth
COc1ccc(-c2nc3cc(Cl)c(Cl)cc3n2CC(=O)N=Nc2c(O)[nH]c3ccc(Cl)cc23)cc1	-40.1% (active)
CCCCOc1ccc(C(C)(C)c2ccc(OCCCC)cc2)cc1	132%
COc1ccc(/C=C2\C(=O)N(C(=O)c3csc(NC(C)=O)n3)N=C2C)cc1	112%
C=Cc1nn2c(CCC(=O)c3nc4ccccc4[nH]3)nnc2s1	110%
CN1CCN(C(=O)[C@@]2(C)CC[C@]3(C)CC[C@]4(C)C(=CC[C@@H]5[C@@]6(C)CC[C@H](OC(=O)c7cccnc7)C(C)(C)[C@@H]6CC[C@]54C)[C@@H]3C2)CC1	92.6%
CCCCCCCCCCCCCC[N+](C)(C)CCCCCCCCCCCCCC	21.4%
O=C(Nc1ccc(F)cc1F)c1cc(Cl)ccc1O	-4.07% (active)
Cn1c([N+](=O)[O-])cnc1/C=C1\Oc2ccc(Br)cc2C1=O	13.1%
CN(C)CCCNCc1ccc(-c2ccc(F)c(Cl)c2)o1	-66.3% (active)
Cc1cc2ccccc2c(O)c1C#N	117%
COc1ccc(-c2cc(-c3nnc(SCC(=O)Nc4ccc(/C(C)=N\O)cc4)n3-c3ccccc3)c3cc(OC)ccc3n2)cc1	62.4%
COC(=O)Nc1nc2ccc(C3(c4ccc(F)cc4)OCCO3)cc2[nH]1	23.3%
CN(C)c1ccc(C(=O)c2ccc(N(C)C)c(N)c2)cc1N	-20.9% (active)
O=C(CSc1nnc(-c2ccc(Cl)cc2)n1-c1ccccc1)Nc1ccc(F)cc1	91.8%
CC/C(=C\c1ccc(OC)cc1)C(=O)c1ccc(OC)cc1	79.2%
Cn1ncc(CC(=O)O)c1-n1nnc2cc(Cl)ccc2c1=O	89.5%
Cc1ccc2c(C(C[N+](=O)[O-])c3ccccc3)c(-c3ccccc3)[nH]c2c1 (centres undefined)	-9.08% [9.5 µM] (active)
CN(C)CCNc1nc2ccccc2c2c(=O)c3ccccc3sc12	-23.6% (active)
NNC(=O)Oc1c(Cl)cc(Cl)cc1[N+](=O)[O-]	112%
Cc1csc(-c2ccc3c(c2)COC3(CCCN(C)C)c2ccc(F)cc2)c1 (centres undefined)	31.1%

SMILES	growth
O=c1[nH]c(-c2ccc(Cl)cc2)nc2sc3c(c12)CCCC3	82.2%
O=C(O)c1ccc(-n2cc(CNc3ccc(Cl)cc3)c(-c3ccccc3)n2)cc1	102%
O=C(Nc1cccc(Cl)c1)Nc1cccc(Cn2c(=O)[nH]c3ccc(Oc4ncccn4)cc3c2=O)c1	-0.625% (active)
CC(=O)NC1C(O[C@H]2C[C@H]3[C@@H]4CC=C5C[C@@H](O)CC[C@]5(C)[C@H]4CC[C@]3(C)[C@H]2[C@H](C)C(=O)CCC(C)C)OCC(O)C1O (some centres undefined)	51.6%
CC/C(=C(/c1ccc(OCCN(C)C)cc1)c1ccc(OC(=O)CCC(=O)c2c(C)[nH]c(/C=C3\N=C(c4ccc[nH]4)C=C3OC)c2C)cc1)c1ccccc1	53.4%
NC(=O)Nc1cc(-c2cccc(F)c2)sc1C(=O)N[C@H]1CCCNC1	-60.5% (active)
O=[N+]([O-])/C(=C/C=C/c1ccccc1)c1ccccc1	2.79% (active)
CN(CC(=O)O)c1ccc(/C=C/c2ccnc3ccccc23)cc1	-0.654% (active)
C=C(C)[C@@H]1CC[C@]2(C)[C@H](CC=C3[C@@H]4C[C@](C)(C(=O)N5CCN(C)CC5)CC[C@]4(C)CC[C@]32C)[C@@]1(C)CCC#N	38.3%
CC1NC(=O)NC1CCCCCC(=O)O (centres undefined)	101%
CCN(CC)c1ccc(/C=N/NC(=O)C[N+](C)(C)C)cc1	112%
N#CC1c2ccccc2C=CN1C(=O)c1ccccc1 (centres undefined)	108% and 96.5%
CCOC(=O)c1cc(C(=O)c2ccc(OC)c(OC)c2)n2ccncc12	99.5%
CC(=O)NC(Cc1ccccc1)C(=O)Oc1ccc2ccccc2c1 (centres undefined)	107% and 119%
C=C(C)C(=O)O[C@H]1C[C@@]2(C)OC(=CC2=O)/C(C)=C\[C@H]2OC(=O)C(=C)[C@H]12	-52.5% (active)
COC(=O)CCCCN=Cc1c(O)c(O)c(C(C)C)c2cc(C)c(-c3c(C)cc4c(C(C)C)c(O)c(O)c(C=NCCCCC(=O)OC)c4c3O)c(O)c12	18.6%
CCOC(=O)C/C(=C\c1ccccc1)C(C)=O	108%
Cc1[nH]nc2c1C(c1cnn(C)c1)C(C#N)=C(N)O2 (centres undefined)	92.4%
COc1cc2cc(NCc3ccc(OC(F)F)cc3)nc(C)c2cc1OC	64.4%

Source: PubChem BioAssay (NCI)
